# High-throughput results deposited in PubChem BioAssay by NMMLSC.
# ABCB6 inh 2: blocks the human ABCB6 transporter; Q9NP58; K562-ABCB6 porphyrin accumulation, flow cytometry, 1 h; active compounds read low; fluorescence ratio to DMSO, % at 10 µM; 0.19% of 360,000 active;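 active = fluorescence ratio to DMSO below 75%, the collection mean minus 3 SD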;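 note: signal is porphyrin accumulated inside mitochondria; 100% equals median channel fluorescence of DMSO control wells; lower ratio means ABCB6 inhibition with less porphyrin fluorescence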
# Target sequence (Q9NP58 whole entry, looked up): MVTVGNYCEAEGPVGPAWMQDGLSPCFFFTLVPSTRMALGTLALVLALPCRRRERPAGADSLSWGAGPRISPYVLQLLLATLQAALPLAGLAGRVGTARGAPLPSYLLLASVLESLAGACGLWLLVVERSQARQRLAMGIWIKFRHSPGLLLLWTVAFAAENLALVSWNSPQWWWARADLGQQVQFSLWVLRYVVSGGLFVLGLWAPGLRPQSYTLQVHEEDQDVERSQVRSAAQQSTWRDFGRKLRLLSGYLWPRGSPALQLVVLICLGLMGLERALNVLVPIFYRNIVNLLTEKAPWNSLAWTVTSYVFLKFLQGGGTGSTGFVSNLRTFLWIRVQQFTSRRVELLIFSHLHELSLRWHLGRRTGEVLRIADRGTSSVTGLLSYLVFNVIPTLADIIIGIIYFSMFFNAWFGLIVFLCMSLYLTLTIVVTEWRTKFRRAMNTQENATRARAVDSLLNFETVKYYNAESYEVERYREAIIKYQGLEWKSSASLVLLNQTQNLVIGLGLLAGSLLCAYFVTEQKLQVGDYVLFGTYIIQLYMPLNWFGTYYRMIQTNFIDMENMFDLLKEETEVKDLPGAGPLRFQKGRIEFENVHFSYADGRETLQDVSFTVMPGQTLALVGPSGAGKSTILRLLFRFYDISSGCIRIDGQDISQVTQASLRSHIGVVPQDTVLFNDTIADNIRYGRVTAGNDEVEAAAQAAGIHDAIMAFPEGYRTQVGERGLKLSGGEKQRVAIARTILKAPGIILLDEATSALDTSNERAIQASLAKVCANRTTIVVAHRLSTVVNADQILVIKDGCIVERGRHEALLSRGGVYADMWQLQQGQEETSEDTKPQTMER
# Myeloid diff MLP: compounds promoting myeloid differentiation; AID 624256; 1% of 360,000 active; ER-HoxA9 myeloid progenitors, lysozyme-GFP differentiation, flow cytometry; calls only at 10 µM;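 active = normalized GFP-positive differentiation at or above the plate's own cutoff, the solvent-only control mean plus 3 SD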;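 note: cells exposed to compound for four days before flow analysis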
# Granule exo inh: lytic granule exocytosis inhibition; inhibition, % at 10 µM; 0.66% of 360,000 active; AID 651702; TALL-104 LAMP-1 surface exposure, flow cytometry; cells stimulated with thapsigargin and PMA;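 active = inhibition above about 55%, limit read from the data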
# Myeloid diff CP1: myeloid differentiation induction. 2% of 2,300 active. shares compounds with Myeloid diff MLP. ER-HoxA9 myeloid progenitors, GFP/Mac1 double-positive flow. AID 651706. calls only;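 active = share of green or green-and-red cells above 9 and 9% in run 1 or 4 and 3% in run 2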
# GFP autofluor: flagged as fluorescent in myeloid differentiation counter-screen; fluorescence response, % (test concentration not listed); AID 651707; shares compounds with Myeloid diff MLP; 7.4% of 2,300 active; ER-HoxA9 myeloid progenitors, no estrogen, GFP autofluorescence flow cytometry; vehicle wells 0%, positive control 100%;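 active = over 5% cells positive for green fluorescent reporter, or over 2% positive for both it and APC stain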;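 note: range taken on the double positive population between DMSO and positive control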
# An asterisk follows results filed as active; i = inactive; ? = inconclusive; / = not tested or not shown; + = active, no number. In the library only some 1.8% were active in any assay of this set; here they are far more common.
SMILES,ABCB6 inh 2,Myeloid diff MLP,Granule exo inh,Myeloid diff CP1,GFP autofluor
CC(C)NC(=O)N(C)C[C@H]1Oc2ccc(NS(=O)(=O)c3cccs3)cc2C(=O)N([C@H](C)CO)C[C@@H]1C,102,i,-3,i,0
c1ccc2cc(C3OCC4(CCCC4)CO3)ccc2c1,95,i,-2,/,/
O=C(O)CCNC(=O)/C(=C\c1ccco1)NC(=O)c1ccco1,98,?,-4,/,/
COc1cccc(NS(=O)(=O)c2ccc3c(c2)n(C)c(=O)c(=O)n3C)c1,100,i,-4,/,/
COC(=O)CN1C(=O)C2(OCCCO2)c2cc(Br)ccc21,103,i,-3,i,1
COc1ccc(CC(=O)OCC(=O)NCc2ccco2)cc1,90,i,0,/,/
COc1ccccc1NC(=S)NC1CCC(CC2CCC(NC(=S)Nc3ccccc3OC)CC2)CC1 (stereo unspecified),97,+,27,i,0
CN1CCN(S(=O)(=O)c2ccc(NC(=S)NC(=O)c3ccc(Cl)cc3)cc2)CC1,93,i,0,/,/
Cc1cc(C(=O)COC(=O)c2cc(Cl)c(O)c(Cl)c2)c(C)n1C,93,i,-2,/,/
Nc1c(Cl)cc2c(c1Br)Cc1ccccc1-2,97,i,11,/,/
CCN(CC)CCOc1cc2c(nn1)Oc1ccccc1N2C,101,i,3,i,0
CCC(=O)NC(=S)Nc1ccc(NC(=O)c2ccccc2[N+](=O)[O-])cc1,99,i,2,i,1
CS(=O)(=O)N1CCN(c2ccc(C(=O)NC34CC5CC(CC(C5)C3)C4)cc2[N+](=O)[O-])CC1,90,i,3,/,/
O=C(Nc1ncccc1O)c1ccc(S(=O)(=O)Nc2ccccc2)cc1,101,+,-4,i,1
Cc1ccc(N(CC(=O)NC2CC2)S(=O)(=O)c2ccccc2)c(C)c1,100,i,4,/,/
CN(Cc1ccccc1F)c1cc2c(c3c1ccn3C)C1CCC2C1 (stereo unspecified),99,i,2,/,/
O=C1OC(c2ccc(O)cc2)(c2ccccc2O)c2ccccc21 (stereo unspecified),86,i,-1,/,/
Cc1ccc([C@H]2C[C@H](O)[C@@H](n3cc(-c4ccc(F)cc4)nn3)CN2CC2CCCCC2)cc1,97,i,2,/,/
O=C(OCc1nnc(-c2ccc(Cl)cc2)o1)c1ccc(O)cc1,97,i,1,/,/
COC(=O)c1ccc(Sc2ccc(C)cc2)c(N)c1,98,i,0,/,/
Cc1cccc(NC(=O)CSc2nc(=O)n(CCCN3CCOCC3)c3c2CCCC3)c1,94,+,-2,i,0
CC1CCCCN1S(=O)(=O)c1ccc(C(=O)N2CCOCC2)cc1 (stereo unspecified),91,i,8,/,/
COc1ccc(NC(=O)c2ccco2)cc1NC(=O)c1ccco1,103,i,-1,i,0
O=[N+]([O-])c1ccccc1OCCCOc1cccc2cccnc12,97,i,1,/,/
Nc1nc(-c2cc(O)ccc2[N+](=O)[O-])cc(-c2ccccc2)c1[N+](=O)[O-],99,/,1,/,/
SMILES,ABCB6 inh 2,Myeloid diff MLP,Granule exo inh,Myeloid diff CP1,GFP autofluor
Cc1ccc(/C=[N+](/C)[O-])cc1,100,i,1,i,0
CC(C)(C)n1nnnc1C(c1ccccc1)N1CCN(c2ncccn2)CC1 (stereo unspecified),92,i,-5,/,/
CC(C)CC1NC(=O)N(CC(=O)Nc2cc(S(=O)(=O)N3CCOCC3)ccc2Cl)C1=O (stereo unspecified),100,i,15,/,/
CC1(c2ccc3c(c2)OCCO3)NC(=O)N(CC(=O)Nc2ccccc2)C1=O (stereo unspecified),100,i,1,/,/
NC(=O)c1ncn([C@@H]2O[C@H](CNC(=O)[C@H](N)CSCc3ccccc3)[C@@H](O)[C@H]2O)n1,96,i,3,/,/
O=C1CCC[C@@H]2[C@H]3CCC[N+]4([O-])CCC[C@@H](CN12)[C@@H]34 (stereo partly specified),97,i,-4,/,/
CCCOc1ccc(N2C(=O)CC(S/C(N)=N/N=C(\C)c3cccs3)C2=O)cc1 (stereo unspecified),87,i,-4,i,0
COCCCn1c(SCC(=O)OC2CCCCC2)nnc1-c1cccs1,104,i,-4,i,0
O=[N+]([O-])c1cc([N+](=O)[O-])c2nonc2c1Nc1ccc(O)cc1,101,i,8,/,/
O=C(NCc1cccc(C(F)(F)F)c1)c1csc([C@@H]2O[C@H](CO)[C@H](O)[C@H](O)[C@H]2O)n1,95,i,-6,/,/
OC1(c2ccccc2F)CCN(Cc2nnnn2Cc2ccc(F)cc2)CC1,101,+,-2,i,0
C=CCNC(=O)C1CCCN(S(C)(=O)=O)C1 (stereo unspecified),82,i,-2,i,0
N#CCCN(C(=O)COC(=O)CNC(=O)c1cccs1)c1ccc(F)cc1,100,i,-3,/,/
COc1ccc(C(C)=O)cc1CSc1nnc(-c2ccncc2)n1C,101,i,4,/,/
Cc1cc(C)n2nc(C)c(Br)c2n1,101,i,3,/,/
S=C(NCC1CCCO1)N1CCN(Cc2ccccc2Cl)CC1 (stereo unspecified),99,i,3,/,/
CCOc1ccc(NC(=O)c2cccc3ccccc23)cc1,100,+,10,i,0
O=C(CN1CCCCC1)c1c[nH]c2ccccc12,95,i,11,/,/
CCN(CC)c1ccc2cc(S(=O)(=O)c3ccc(Cl)cc3)c(=O)oc2c1,102,i,-2,i,1
C[C@H]1CN([C@@H](C)CO)S(=O)(=O)c2ccc(Br)cc2O[C@@H]1CN(C)C(=O)C1CCOCC1,98,i,-1,/,/
COc1ccc(-n2c(=S)[nH]c3cc(C(=O)O)ccc3c2=O)cc1,97,i,-3,/,/
O=C(NCc1ccccc1)/C(=C\c1cccc([N+](=O)[O-])c1)NC(=O)c1ccco1,99,i,-5,/,/
CC(C)(C)S(=O)(=O)N1C[C@@H]2C(=CC[C@H]3C(=O)N(c4ccccc4)C(=O)[C@@H]23)[C@@H]1CCO,108,i,-2,/,/
O=C(NCc1ccccc1)c1ccc(S(=O)(=O)NCc2ccco2)cc1,94,i,4,/,/
COc1ccc(C(C)(NC(C)=O)c2nc(-c3cccc4cccnc34)cs2)cc1 (stereo unspecified),105,i,1,/,/
SMILES,ABCB6 inh 2,Myeloid diff MLP,Granule exo inh,Myeloid diff CP1,GFP autofluor
COc1ccccc1C(=O)Nc1ccc(NC(=O)c2ccco2)cn1,92,i,10,/,/
C[C@@H]1CN(S(=O)C(C)(C)C)[C@@H](CCO)/C1=C\CCO (stereo partly specified),98,i,0,/,/
O=C(/C=C/c1ccccc1Cl)Nc1cccnc1,99,i,-2,/,/
O=[N+]([O-])c1cc(S(=O)(=O)N2CCOCC2)ccc1OCc1cccc(Cl)c1,95,i,3,/,/
O=C(Nc1cccc(-c2cscn2)c1)C1CCN(Cc2ccccn2)CC1,93,i,0,/,/
CC/C(=N/NC(=O)c1ccc2c(c1)OCO2)c1ccccc1O,97,i,2,i,0
Cc1ccc(S(=O)(=O)N/N=C\C=C\c2ccccc2)cc1,102,/,3,i,0
O=c1[nH]c(=S)n2c(c1-c1ccccc1)OC(CBr)C2 (stereo unspecified),106,+,13,i,4
CCOC(=O)c1c(NC(=O)C(C)OC(=O)c2ccc(NC(=O)CC#N)cc2)sc2c1CCCC2 (stereo unspecified),98,+,0,i,2
